# Assay results as given in PubChem BioAssay (NCATS).
# Inconclusive results are not listed. Where a call stands in place of a potency, no number is given. Calls of active or inactive are those of the source. Unless noted, the call rests on the fitted dose curve; in most records, active means well fitted curve in the direction sought with a large enough effect; inconclusive means small, poorly fitted or top-dose-only effect, or another doubt; inactive means no such curve, though single readings can be large; an effect the other way counts as inactive or inconclusive.
# Target: 3',5'-cyclic-AMP phosphodiesterase 4B (Homo sapiens) (UniProt Q07343)
# Test: qHTS Assay for Inhibitors of PDE-IV (AID 607; active means well fitted activation curve with a large enough effect in the main read-out, with a control signal flat, not every such curve was filed as active)
# Conditions: HEK293 ACTOne CNG channel cells, membrane potential fluorescence; series mostly up to 22.9 µM
# In short: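 HEK293 ACTOne cells with CNG channel (1000/well), endogenous PDE4; membrane potential dye, compounds up to 22.9 uM final. Fluorescence Ex 535/Em 590; RO 20-1724 (100 uM final) as reference.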
# Sequence of 3',5'-cyclic-AMP phosphodiesterase 4B (Homo sapiens) (Q07343 whole entry, looked up): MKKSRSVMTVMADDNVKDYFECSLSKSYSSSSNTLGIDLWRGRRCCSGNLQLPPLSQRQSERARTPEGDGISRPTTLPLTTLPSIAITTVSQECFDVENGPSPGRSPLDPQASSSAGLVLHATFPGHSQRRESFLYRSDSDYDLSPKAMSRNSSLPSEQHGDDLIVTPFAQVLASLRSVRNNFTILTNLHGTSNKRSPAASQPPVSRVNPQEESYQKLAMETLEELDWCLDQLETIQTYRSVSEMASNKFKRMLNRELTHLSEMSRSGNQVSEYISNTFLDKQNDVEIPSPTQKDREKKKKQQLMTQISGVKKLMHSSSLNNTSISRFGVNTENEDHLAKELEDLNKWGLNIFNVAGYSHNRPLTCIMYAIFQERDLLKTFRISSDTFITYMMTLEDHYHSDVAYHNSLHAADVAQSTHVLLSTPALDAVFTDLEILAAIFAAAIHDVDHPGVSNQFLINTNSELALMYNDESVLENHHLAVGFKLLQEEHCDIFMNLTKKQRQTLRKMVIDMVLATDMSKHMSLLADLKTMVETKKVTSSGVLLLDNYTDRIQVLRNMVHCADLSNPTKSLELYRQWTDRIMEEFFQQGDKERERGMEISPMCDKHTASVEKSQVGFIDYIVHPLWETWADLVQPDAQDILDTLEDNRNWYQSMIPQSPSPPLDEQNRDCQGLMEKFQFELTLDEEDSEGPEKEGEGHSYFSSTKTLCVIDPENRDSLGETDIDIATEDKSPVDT
row,Structure (SMILES),outcome
1,NNC(=O)c1ccncc1,inactive
2,COc1cc(NS(=O)(=O)c2ccc(N)cc2)nc(OC)n1,inactive
3,CCn1cc(C(=O)O)c(=O)c2cc(F)c(N3CCNCC3)cc21,inactive
4,CCc1cc(C(N)=S)ccn1,inactive
5,CC(C)(Sc1cc(C(C)(C)C)c(O)c(C(C)(C)C)c1)Sc1cc(C(C)(C)C)c(O)c(C(C)(C)C)c1,inactive
6,Nc1ccc(S(=O)(=O)Nc2ccccn2)cc1,inactive

# Tested on: not listed separately
# Test: Cellular Toxicity (caspase-3) HepG2 (AID 654); further: potency means the concentration at half of the fitted maximal effect;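 on caspase-3 activation: cells exposed to compound for 16 hours before reading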
# Conditions: HepG2 caspase-3 activation, luminescence; series mostly up to 92.2 µM
# In short: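 Caspase 3/7 activation is measured as a luminescence increase (aminoluciferin substrate) after 16 h compound exposure of human hepatocarcinoma HepG2 cells. AC50 values are Hill fits, scaled between DMSO baseline and 100 uM tamoxifen stimulation.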
row,Structure (SMILES),Potency
1,Cc1ncc([N+](=O)[O-])n1CCO,inactive
2,Cc1noc(NS(=O)(=O)c2ccc(N)cc2)c1C,inactive
3,CN(C)c1ccc(C(=C2C=CC(=[N+](C)C)C=C2)c2ccc(N(C)C)cc2)cc1,31.6 µM (active)
4,Cc1ccnc2c1NC(=O)c1cccnc1N2C1CC1,inactive
5,O=C(N[C@H](CO)[C@H](O)c1ccc([N+](=O)[O-])cc1)C(Cl)Cl,inactive
6,Cc1cc(NS(=O)(=O)c2ccc(N)cc2)no1,inactive
7,Cc1nnc(NS(=O)(=O)c2ccc(N)cc2)s1,inactive
8,NC(N)=NC(N)=NCCc1ccccc1,inactive
9,O=C(O)c1cc(=O)[nH]c(=O)[nH]1,inactive
10,CC1=NN(c2ccccc2)C(=O)C1,inactive
11,C[C@]12C=CC(=O)C=C1CC[C@@H]1[C@@H]2C(=O)C[C@@]2(C)[C@H]1CC[C@]2(O)C(=O)CO,inactive
12,COc1ccc2cc3[n+](cc2c1OC)CCc1cc2c(cc1-3)OCO2,inactive
13,N=C(N)c1ccc(OCCCCCOc2ccc(C(=N)N)cc2)cc1,inactive
14,NNC(=O)c1ccncc1,inactive
15,CC(=O)[C@H]1CC[C@H]2[C@@H]3CCC4=CC(=O)CC[C@]4(C)[C@H]3CC[C@]12C,inactive
16,CCc1cc(C(N)=S)ccn1,inactive
17,CC(=O)Oc1ccccc1C(=O)Nc1ncc([N+](=O)[O-])s1,inactive

# Tested on: not listed separately
# Test: Cellular Toxicity (caspase-3) Jurkat (AID 655);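 further: cells exposed to compound for 16 h at 37 °C before reading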
# Conditions: Jurkat caspase-3 activation, luminescence, DMSO = 0%, tamoxifen = 100%; series mostly up to 92.2 µM
# In short: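 Luminescent Caspase-Glo 3/7 read-out (20 min, room temperature) after 16 h compound treatment at 37 C of 5000 Jurkat cells per well. AC50 derived by Hill-equation fitting, scaled between DMSO basal and 100 uM tamoxifen stimulation.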
row,Structure (SMILES),outcome
1,Cc1ncc([N+](=O)[O-])n1CCO,inactive
2,Cc1noc(NS(=O)(=O)c2ccc(N)cc2)c1C,inactive
3,CC[C@H](C)C(=O)O[C@H]1C[C@@H](C)C=C2C=C[C@H](C)[C@H](CC[C@@H]3C[C@@H](O)CC(=O)O3)[C@H]21,inactive
4,Cc1ccnc2c1NC(=O)c1cccnc1N2C1CC1,inactive
5,O=C(N[C@H](CO)[C@H](O)c1ccc([N+](=O)[O-])cc1)C(Cl)Cl,inactive
6,Cc1cc(NS(=O)(=O)c2ccc(N)cc2)no1,inactive
7,Cc1nnc(NS(=O)(=O)c2ccc(N)cc2)s1,inactive
8,NC(N)=NC(N)=NCCc1ccccc1,inactive
9,O=C(O)c1cc(=O)[nH]c(=O)[nH]1,inactive
10,CC1=NN(c2ccccc2)C(=O)C1,inactive
11,C[C@]12C=CC(=O)C=C1CC[C@@H]1[C@@H]2C(=O)C[C@@]2(C)[C@H]1CC[C@]2(O)C(=O)CO,inactive
12,COc1ccc2cc3[n+](cc2c1OC)CCc1cc2c(cc1-3)OCO2,inactive
13,N=C(N)c1ccc(OCCCCCOc2ccc(C(=N)N)cc2)cc1,inactive
14,NNC(=O)c1ccncc1,inactive
15,CC(=O)[C@H]1CC[C@H]2[C@@H]3CCC4=CC(=O)CC[C@]4(C)[C@H]3CC[C@]12C,inactive
16,CCc1cc(C(N)=S)ccn1,inactive
17,CC(=O)Oc1ccccc1C(=O)Nc1ncc([N+](=O)[O-])s1,inactive

# Tested on: not listed separately
# Test: Cellular Toxicity (caspase-3) HUV-EC-C (AID 656)
# Conditions: HUV-EC-C cells, caspase-3 activation (apoptosis), vehicle = 0, 100 µM tamoxifen = 100%; series mostly up to 92.2 µM
# In short: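 Luminescent Caspase-Glo 3/7 readout after 16 h, 37 °C compound exposure of HUV-EC-C endothelial cells, 1000 per well, complete medium. AC50 derived by Hill fitting, with DMSO as baseline and 100 uM tamoxifen as full activation.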
row,Structure (SMILES),outcome
1,Cc1ncc([N+](=O)[O-])n1CCO,inactive
2,Cc1noc(NS(=O)(=O)c2ccc(N)cc2)c1C,inactive
3,CC[C@H](C)C(=O)O[C@H]1C[C@@H](C)C=C2C=C[C@H](C)[C@H](CC[C@@H]3C[C@@H](O)CC(=O)O3)[C@H]21,inactive
4,Cc1ccnc2c1NC(=O)c1cccnc1N2C1CC1,inactive
5,O=C(N[C@H](CO)[C@H](O)c1ccc([N+](=O)[O-])cc1)C(Cl)Cl,inactive
6,Cc1cc(NS(=O)(=O)c2ccc(N)cc2)no1,inactive
7,Cc1nnc(NS(=O)(=O)c2ccc(N)cc2)s1,inactive
8,NC(N)=NC(N)=NCCc1ccccc1,inactive
9,O=C(O)c1cc(=O)[nH]c(=O)[nH]1,inactive
10,CC1=NN(c2ccccc2)C(=O)C1,inactive
11,C[C@]12C=CC(=O)C=C1CC[C@@H]1[C@@H]2C(=O)C[C@@]2(C)[C@H]1CC[C@]2(O)C(=O)CO,inactive
12,COc1ccc2cc3[n+](cc2c1OC)CCc1cc2c(cc1-3)OCO2,inactive
13,N=C(N)c1ccc(OCCCCCOc2ccc(C(=N)N)cc2)cc1,inactive
14,NNC(=O)c1ccncc1,inactive
15,CC(=O)[C@H]1CC[C@H]2[C@@H]3CCC4=CC(=O)CC[C@]4(C)[C@H]3CC[C@]12C,inactive
16,CCc1cc(C(N)=S)ccn1,inactive
17,CC(=O)Oc1ccccc1C(=O)Nc1ncc([N+](=O)[O-])s1,inactive

# Tested on: not listed separately
# Test: Cellular Toxicity (caspase-3) SHSY5Y (AID 657); further: potency means the concentration at half of the fitted maximal effect
# Conditions: SH-SY5Y caspase-3 activation; series mostly up to 91.7 µM
# In short: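 Luminescent Caspase-Glo 3/7 read-out, 1 hr room temperature, follows 16 hours of compound treatment of SH-SY5Y cells at 37 °C. Normalization: DMSO basal, 10 uM staurosporine as 100%; AC50 values from Hill-equation concentration-response fits.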
row,Structure (SMILES),Potency
1,Cc1ncc([N+](=O)[O-])n1CCO,inactive
2,Cc1noc(NS(=O)(=O)c2ccc(N)cc2)c1C,inactive
3,CC[C@H](C)C(=O)O[C@H]1C[C@@H](C)C=C2C=C[C@H](C)[C@H](CC[C@@H]3C[C@@H](O)CC(=O)O3)[C@H]21,inactive
4,CN(C)c1ccc(C(=C2C=CC(=[N+](C)C)C=C2)c2ccc(N(C)C)cc2)cc1,3.16 µM (active)
5,Cc1ccnc2c1NC(=O)c1cccnc1N2C1CC1,inactive
6,O=C(N[C@H](CO)[C@H](O)c1ccc([N+](=O)[O-])cc1)C(Cl)Cl,inactive
7,Cc1cc(NS(=O)(=O)c2ccc(N)cc2)no1,inactive
8,Cc1nnc(NS(=O)(=O)c2ccc(N)cc2)s1,inactive
9,NC(N)=NC(N)=NCCc1ccccc1,inactive
10,O=C(O)c1cc(=O)[nH]c(=O)[nH]1,inactive
11,CC1=NN(c2ccccc2)C(=O)C1,inactive
12,C[C@]12C=CC(=O)C=C1CC[C@@H]1[C@@H]2C(=O)C[C@@]2(C)[C@H]1CC[C@]2(O)C(=O)CO,inactive
13,COc1ccc2cc3[n+](cc2c1OC)CCc1cc2c(cc1-3)OCO2,inactive
14,N=C(N)c1ccc(OCCCCCOc2ccc(C(=N)N)cc2)cc1,inactive
15,NNC(=O)c1ccncc1,inactive
16,CC(=O)[C@H]1CC[C@H]2[C@@H]3CCC4=CC(=O)CC[C@]4(C)[C@H]3CC[C@]12C,inactive
17,CCc1cc(C(N)=S)ccn1,inactive
18,CC(=O)Oc1ccccc1C(=O)Nc1ncc([N+](=O)[O-])s1,inactive
